Screens (PubChem)
The list is not random: actives were taken first. Their share in the collection is about 6.7%.
C diff growth = inhibitors of Clostridium difficile growth; Clostridium difficile clinical isolate growth, OD600, 24 h; active compounds read low; growth activity, negative = inhibition, % at 16 µg/mL (by protocol); 86,000 compounds, 0.25% hits; AID 1259249;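 active means mean growth activity at or below -80% and every replicate also at or below -80%; inconclusive means mean at or below -80% but some replicate above -80%; inactive means mean growth activity above -80%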
T cruzi growth-1 = blocks T. cruzi growth in NIH3T3 culture; T. cruzi beta-gal in NIH3T3, GalScreen luminescence, 90 h; inhibition, % at 8.34 µM; 77,000 compounds, 5.9% hits; AID 624255;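 active means mean inhibition above about 93%, with at least 55% of replicates each passing it, limit read from the data, passing the limit was not always enough; inconclusive means only one of those two conditions holds; inactive means neither condition holds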
Pf Dd2 inh = inhibitors of Plasmodium falciparum Dd2 growth; 94,000 compounds, 2.3% hits; activity change, % at 10 µM; P. falciparum Dd2 growth, SYBR Green, 72 h; active compounds read low; AID 1159554; in the data active means activity change below about -80%; inconclusive means no clear call, values can overlap the other calls
T cruzi growth-2 = inhibitors of T. cruzi proliferation; inhibition, % at 8.35 µM; AID 651739; 5,600 compounds, 72% hits; T. cruzi beta-gal in NIH3T3, GalScreen luminescence, 90 h; shares compounds with T cruzi growth-1;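 active means mean replicate inhibition above about 95% and at least 55% of replicates individually reaching it, limit read from the data; inconclusive means only one of the two criteria is met; inactive means neither criterion is met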
T cruzi growth-3 = blocks T. cruzi growth in NIH3T3 host cells. shares compounds with T cruzi growth-1. inhibition, % at 2.09 µM. 5,600 compounds, 21% hits. AID 651740. T. cruzi beta-gal in NIH3T3, GalScreen luminescence, 90 h;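 active means mean inhibition above about 95%, with at least 55% of replicates also reaching it, limit read from the data; inconclusive means meets just one of the two conditions; inactive means meets neither condition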
3T3 cytotox = kills mouse NIH/3T3 fibroblasts; shares compounds with T cruzi growth-1; NIH/3T3 viability, CellTiter-Glo ATP luminescence, 90 h; 5,600 compounds, 14% hits; AID 651742; cytotoxicity (signal decrease), % at 8.35 µM;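 active means mean signal decrease across replicates above about 35% based on untreated-well scatter, with enough replicates individually passing, limit read from the data; inconclusive means no rule stated though some were filed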
3T3 cytotox 2 = kills mouse NIH/3T3 fibroblasts; shares compounds with T cruzi growth-1; 5,600 compounds, 56% hits; NIH/3T3 viability, CellTiter-Glo ATP luminescence, 90 h; AID 651744; inhibition, % at 24.9 µM;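 active means mean loss of cell viability signal at or above a set limit, and enough replicates individually reaching it; inconclusive means meets only the mean limit or only the replicate share; inactive means meets neither condition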
A number is an active result; i = inactive; ? = inconclusive; nt = not tested or not shown; ! = repeats disagree.

SMILES	C diff growth	T cruzi growth-1	Pf Dd2 inh	T cruzi growth-2	T cruzi growth-3	3T3 cytotox	3T3 cytotox 2
CC(C)C#Cc1ccc2c(c1)O[C@@H](CN(C)C(=O)c1cccc(F)c1)[C@@H](C)CN([C@@H](C)CO)S2(=O)=O	i	i	i	nt	nt	nt	nt
C[C@@H]1CN([C@H](C)CO)C(=O)c2cc(NC(=O)Nc3ccc(C(F)(F)F)cc3)ccc2O[C@@H](C)CCCCO[C@@H]1CN(C)Cc1ccc2c(c1)OCO2	i	?	i	i	120.0	?	102.4
C/C=C/c1ccc([C@@H]2[C@@H](CN(C)C(=O)c3ccccn3)N(C(C)=O)[C@H]2CO)cc1	i	i	i	nt	nt	nt	nt
C[C@@H]1CN([C@@H](C)CO)C(=O)c2cccc(N(C)C)c2O[C@@H]1CN(C)Cc1ccc(C(F)(F)F)cc1	i	104.1	i	i	i	i	?
O=C(C[C@@H]1CC[C@H]2[C@@H](COC[C@@H](O)CN2CCc2ccccc2)O1)NCc1ccccc1	i	i	i	nt	nt	nt	nt
CS(=O)(=O)Nc1ccc2c(c1)[C@@H]1C[C@@H](CC(=O)NCc3ccccc3)O[C@H](CO)[C@@H]1O2	nt	i	i	nt	nt	nt	nt
C[C@@H]1CCCCO[C@@H](CN(C)Cc2ccc3c(c2)OCO3)[C@H](C)CN([C@@H](C)CO)C(=O)c2cc(NC(=O)c3ccncc3)ccc2O1	i	i	i	nt	nt	nt	nt
CCCC#Cc1cnc2c(c1)C(=O)N([C@@H](C)CO)C[C@@H](C)[C@@H](CN(C)S(=O)(=O)c1cn(C)cn1)O2	i	nt	i	nt	nt	nt	nt
Cc1cccc(-c2ccc([C@H]3[C@H]4CN(S(=O)(=O)c5cccs5)CCCCN4[C@H]3CO)cc2)c1	i	107	i	103	99	i	46
Cc1ccccc1S(=O)(=O)N1[C@H](C#N)[C@@H](c2ccc(C#CC3CCCC3)cc2)[C@@H]1CO	i	nt	i	nt	nt	nt	nt
C[C@@H]1CCCCO[C@H](CN(C)S(=O)(=O)c2ccc(Cl)cc2)[C@H](C)CN([C@@H](C)CO)C(=O)c2cc(NC(=O)Nc3ccccc3)ccc2O1	nt	i	?	nt	nt	nt	nt
Cc1cccc(S(=O)(=O)N2CCCCN3[C@H](C2)[C@@H](c2ccc(C#C[C@@H](C)O)cc2)[C@@H]3CO)c1	i	i	i	nt	nt	nt	nt
COCC#Cc1cnc2c(c1)C(=O)N([C@@H](C)CO)C[C@@H](C)[C@H](CN(C)S(C)(=O)=O)O2	i	i	i	nt	nt	nt	nt
CO[C@@H]1CN(C)C(=O)c2ccc(NC(=O)c3nc4ccccc4s3)cc2OC[C@H](C)N(Cc2cncnc2)C[C@@H]1C	nt	nt	i	nt	nt	nt	nt
COc1ccc(NC(=O)N(C)C[C@@H]2Oc3ccc(NC(=O)CCC(F)(F)F)cc3C(=O)N([C@H](C)CO)C[C@H]2C)cc1	i	101	i	i	i	i	i
CCCNC(=O)N1C[C@@H](O)COC[C@@H]2O[C@@H](CC(=O)N3CCCCC3)CC[C@H]21	nt	i	i	nt	nt	nt	nt
Cc1cccc(S(=O)(=O)N2CCCCN3[C@H](CO)[C@H](c4ccc(C#C[C@@H](C)O)cc4)[C@@H]3C2)c1	i	i	i	nt	nt	nt	nt
Cc1ccccc1-c1ccc(C2[C@@H]3CN(C(=O)Nc4ccc(F)cc4)C[C@H]2N3)cc1 (stereo partly drawn)	i	nt	i	nt	nt	nt	nt
CO[C@@H]1CN(C)C(=O)c2cc(NC(=O)Nc3cc(F)ccc3F)ccc2OC[C@H](C)NC[C@@H]1C	nt	i	i	nt	nt	nt	nt
COCC(=O)Nc1ccc2c(c1)OC[C@@H](C)N(Cc1cccc(F)c1)C[C@H](C)[C@@H](OC)CN(C)C2=O	nt	i	i	nt	nt	nt	nt
CC=Cc1ccc2n(c1=O)C[C@@H]1[C@@H](CO)[C@H](C(=O)NCCC)[C@H]2N1Cc1ccccc1 (mixture of isomers)	i	i	i	nt	nt	nt	nt
Cc1ccc(S(=O)(=O)N(C)C[C@H]2OCCCC[C@H](C)Oc3ccc(NC(=O)Nc4ccccc4)cc3C(=O)N([C@H](C)CO)C[C@@H]2C)cc1	i	110	i	103	i	i	i
C[C@H]1CN([C@@H](C)CO)C(=O)c2c(c3ccccc3n2C)-c2ccccc2CO[C@H]1CN(C)Cc1ccccc1C(F)(F)F	i	nt	i	nt	nt	nt	nt
COc1ccc(CN2CC3(CCN(C(=O)Cc4ccccc4)CC3)c3c([nH]c4cc(OC)ccc34)[C@H]2CO)cc1	i	nt	?	nt	nt	nt	nt
C[C@@H]1CN([C@H](C)CO)C(=O)c2cc(-c3cccnc3)cnc2O[C@H]1CN(C)C(=O)Cc1cccnc1	i	i	i	nt	nt	nt	nt
SMILES	C diff growth	T cruzi growth-1	Pf Dd2 inh	T cruzi growth-2	T cruzi growth-3	3T3 cytotox	3T3 cytotox 2
C[C@H]1CN([C@@H](C)CO)C(=O)c2cccc(NC(=O)c3ccc(-c4nccs4)cc3)c2O[C@H]1CN(C)Cc1ccc(-c2ccccc2)cc1	i	i	i	nt	nt	nt	nt
CCCC#Cc1cnc2c(c1)C(=O)N([C@H](C)CO)C[C@@H](C)[C@@H](CN(C)C(=O)C1CCCCC1)O2	i	i	i	nt	nt	nt	nt
OC[C@@H]1[C@@H](c2ccc(C#CC3(O)CCCC3)cc2)[C@H]2CN(Cc3ccccc3F)CCCCN12	i	105	i	i	i	i	58
C[C@@H]1CN([C@H](C)CO)C(=O)c2cccc(NC(=O)CCCCCC(=O)Nc3ccccc3N)c2O[C@H]1CN(C)C(=O)Nc1ccc2c(c1)OCO2	i	nt	i	nt	nt	nt	nt
Cc1ccc(S(=O)(=O)N(C)C[C@H]2Oc3cc(C4=CCCC4)ccc3S(=O)(=O)N([C@@H](C)CO)C[C@H]2C)cc1	i	nt	i	nt	nt	nt	nt
C[C@@H]1CN([C@@H](C)CO)C(=O)c2cc(NC(=O)CCC(F)(F)F)ccc2O[C@@H]1CN(C)Cc1ccccc1	i	i	i	nt	nt	nt	nt
CCCc1cn(CC[C@H]2CC[C@H](NS(=O)(=O)c3ccccc3Cl)[C@H](CO)O2)nn1	i	i	i	nt	nt	nt	nt
O=C(C[C@@H]1CC[C@H](NC(=O)Cc2cccnc2)[C@H](CO)O1)Nc1ccccc1	i	nt	i	nt	nt	nt	nt
COc1ccccc1-c1ccc2n(c1=O)C[C@H]1[C@H](CO)[C@@H](C(=O)N(C)C)N(C(=O)c3cccnc3)[C@@H]21	i	i	nt	nt	nt	nt	nt
CO[C@@H]1CN(C)C(=O)c2ccc(NC(=O)c3ccc(F)cc3)cc2OC[C@H](C)N(C(=O)c2ccc(F)cc2)C[C@H]1C	nt	i	i	nt	nt	nt	nt
C[C@@H]1CN([C@@H](C)CO)S(=O)(=O)c2ccc(C#C[C@@H](C)O)cc2O[C@@H]1CN(C)C(=O)c1ccccc1	i	i	i	nt	nt	nt	nt
CC=Cc1ccc2n(c1=O)C[C@H]1[C@H](CO)[C@@H](C(=O)N3CCN(C)CC3)N(Cc3ccccc3OC)[C@@H]21 (mixture of isomers)	i	i	i	nt	nt	nt	nt
C[C@H]1CN([C@@H](C)CO)C(=O)Cc2cc(NS(=O)(=O)c3ccc(Cl)cc3)ccc2O[C@@H]1CN(C)Cc1ccccc1	i	102	i	104	i	i	83
C[C@H]1CCCCO[C@H](CN(C)C(=O)Nc2cccc3ccccc23)[C@@H](C)CN([C@@H](C)CO)C(=O)c2cc(NC(=O)Cc3ccccc3)ccc2O1	i	97	-84	104	118	i	24
C[C@H]1CCCCO[C@H](CN(C)S(=O)(=O)c2ccc(Cl)cc2)[C@@H](C)CN([C@@H](C)CO)C(=O)c2cc(NC(=O)C3CCCCC3)ccc2O1	i	110	-85	110	101	i	i
O=C(c1ccc(F)cc1)N1CCCCN2[C@H](CO)[C@H](c3ccc(C#CC4(O)CCCC4)cc3)[C@@H]2C1	i	107	i	103	i	i	i
CN1C(=O)c2cc(NC(=O)c3ccc(F)c(F)c3)ccc2OC[C@@H]2O[C@@H](CC(=O)N[C@@H]3CCN(Cc4ccccc4)C3)CC[C@@H]21	i	112	nt	102	i	i	39
